In PubChem BioAssay (NCI):
About 83,000 compounds went through this panel and 20% of them were active in at least one assay; those are over-represented in the sample as a whole.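 Plates (96-well) were seeded with cells, treated with compound at one concentration, and incubated for 48 hours before percent growth was determined.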 Values without a mark were called inactive. Active and inactive are the calls of the source. Rule for the calls: active = growth percent below 10; inactive = the rest.

Experiments:
Test in all cases: NCI-60 one-dose screen, 48 h (100 = growth as untreated, 0 = no growth, -100 = all killed)
Conditions in all cases: 10 µM unless noted
SK-MEL-2 melanoma = system: SK-MEL-2 melanoma
EKVX NSCLC = system: EKVX NSCLC
SN12C renal = system: SN12C renal
UO-31 renal = system: UO-31 renal
TK-10 renal = system: TK-10 renal
ACHN renal = system: ACHN renal
CAKI-1 renal = system: CAKI-1 renal
A498 renal = system: A498 renal
CCRF-CEM leukemia = system: CCRF-CEM leukemia
MOLT-4 leukemia = system: MOLT-4 leukemia
SR leukemia = system: SR leukemia
OVCAR-8 ovarian = system: OVCAR-8 ovarian
OVCAR-5 ovarian = system: OVCAR-5 ovarian
OVCAR-4 ovarian = system: OVCAR-4 ovarian
SK-OV-3 ovarian = system: SK-OV-3 ovarian
IGROV1 ovarian = system: IGROV1 ovarian
OVCAR-3 ovarian = system: OVCAR-3 ovarian
HS 578T breast = system: HS 578T breast
NCI/ADR-RES ovarian = system: NCI/ADR-RES ovarian
RPMI-8226 leukemia = system: RPMI-8226 leukemia

Compound | growth (SK-MEL-2 melanoma) | growth (EKVX NSCLC) [%] | growth (SN12C renal) [%] | growth (UO-31 renal) [%] | growth (TK-10 renal) [%] | growth (ACHN renal) [%] | growth (CAKI-1 renal) | growth (A498 renal) | growth (CCRF-CEM leukemia) | growth (MOLT-4 leukemia) | growth (SR leukemia) | growth (OVCAR-8 ovarian) [%] | growth (OVCAR-5 ovarian) [%] | growth (OVCAR-4 ovarian) [%] | growth (SK-OV-3 ovarian) [%] | growth (IGROV1 ovarian) [%] | growth (OVCAR-3 ovarian) | growth (HS 578T breast) [%] | growth (NCI/ADR-RES ovarian) [%] | growth (RPMI-8226 leukemia) [%]
O=C(O)CNC(=O)C1(N2C(=O)c3ccccc3C2=O)CCCC1 | 101% | 104 | 99 | 94.1 | 99.6 | 108 | 98.5% | 100% | 88.8% | 101% | 99.3% | 104 | 101 | 99.4 | 111 | 119 | 139% | 128 | 110 | –
CC(=O)c1ccccc1NC(=O)C(C)(c1ccccc1)c1ccccc1 | 70% | 92.7 | 108 | 81.7 | 110 | 83.7 | 108% | -17.9% (active) | 77.4% | 62% | 65.9% | 90.2 | 91.3 | 97.9 | 103 | 101 | 103% | 34.3 | 63.8 | –
COc1cc(/C(Cl)=C/C=C/C(=O)c2c(C)[n+]([O-])c3ccc(Cl)cc3[n+]2[O-])cc(OC)c1OC | 28.5% | 89.3 | 31.9 | 45.7 | 71.6 | 26.9 | 41.3% | 85.1% | 8.02% (active) | 12.4% | 2.04% (active) | – | 81.8 | 34.1 | 69.5 | 37.2 | 33.7% | 17.4 | 31.1 | 19
Nc1ccc(N=Nc2ccccc2)cc1[N+](=O)[O-] | 87.2% | 75.2 | 84.6 | 45.9 | 82.8 | 89.9 | 66% | 109% | 97.7% | 74.1% | 93.2% | 94.7 | 110 | 71.5 | 97.9 | 62.9 | 102% | 139 | 95.9 | –
O=C(NCCNC(=O)Oc1cccc2ccccc12)Oc1cccc2ccccc12 | 88.7% | 92.9 | 105 | 45.4 | 92.3 | 85.3 | 95% | 89.2% | 65.2% | 80.6% | 97.8% | – | 105 | 96.4 | 94.5 | 65.2 | 86.5% | 104 | 95.8 | 92.5
CCN(CC)CCSc1ncnc2c1cnn2-c1ccc(S(N)(=O)=O)cc1 | 96.5% | 86.8 | 89.5 | 87.7 | 103 | 92.2 | 7.74% (active) | 92% | 88.4% | 85.6% | 57% | 83.5 | 112 | 106 | 108 | 96.5 | 84.4% | 103 | 85.2 | –
O=C(/C=C(\Nc1ccccc1)c1ccccc1)c1cn(-c2ccc([N+](=O)[O-])cc2)nn1 | 5.29% (active) | 100 | 104 | 69 | 118 | 94.6 | 108% | 96.2% | 71.4% | 64.3% | 69.4% | – | 116 | 87.9 | 106 | – | 112% | 63 | 111 | 84
COc1cc(-c2nc3nc4sc(C)c(C)c4c(=O)n3[nH]2)cc(OC)c1OC | 80.1% | 88 | 93.6 | 54.7 | 110 | 83.2 | 61.8% | 74.5% | 61% | 68.3% | 30.7% | – | 96.4 | 93.5 | 92 | 66.6 | 93.1% | 87.7 | 70.8 | 74.3
CC(=O)Nc1c(Cl)cc2c(c1Cl)Cc1ccccc1-2 | 93.8% | 64.3 | 90.9 | 69.2 | 115 | 100 | 86.1% | 93.7% | 102% | 93% | 101% | 102 | 85.4 | 100 | 113 | 93 | 105% | 114 | 103 | –
COC(=O)C1(NC(=O)CNC(=O)OCc2ccccc2)CCCC1 | 102% | 98.2 | 95.4 | 93.1 | 99.9 | 105 | 100% | 96.9% | 101% | 111% | 100% | 106 | 103 | 98.3 | 111 | 115 | 149% | 131 | 111 | –
COc1ccc(/C=C2/SC(=Nc3c(C)nn(-c4ccccc4)c3N)NC2=O)cc1 | 39.1% | 69.3 | 67.9 | 32.8 | 71.6 | 46.8 | 23% | -54.5% (active) | 33.2% | 51.6% | 14.9% | 70.2 | 76.2 | 51.9 | 54.2 | 27.2 | -28.9% (active) | 31.7 | 42 | –
N=C1c2nc3n(c2C(=O)c2nc4n(c21)CCCCC4)CCCCC3 | 118% | 103 | 106 | 83.6 | 142 | 105 | 95.1% | 91.6% | 104% | 93.7% | 91.8% | – | 123 | 93.2 | 107 | 130 | 111% | – | 110 | 99.1
Cn1ccnc1C(=O)/C=C/c1ccc(C(=O)Nc2nc3ccccc3[nH]2)cc1 | 85.4% | 62.3 | 51.7 | 28.3 | 66.5 | 49.3 | 18.6% | 51.1% | 15.4% | 45.2% | 11.2% | – | 59.9 | 36.7 | 77.2 | 36 | – | 40.2 | 24.6 | 10.7
Cn1c(=O)c2[nH]c(=S)n(Cc3ccccc3)c2n(C)c1=O | 104% | 125 | 99 | 91.4 | 104 | 96.1 | 111% | 92.8% | 113% | 81.9% | 91.4% | – | 105 | 98.9 | 107 | 108 | 104% | 101 | 99.2 | 119
O=C(NC1CCS(=O)(=O)C1)c1ccc(C(=O)c2ccccc2)cc1 (centres undefined) | 7.36% (active) | 96.3 | 105 | 76.5 | 137 | 98.1 | 98.2% | 110% | 127% | 109% | 133% | 70 | 102 | 98.1 | 113 | – | – | 34.5 | 117 | 72.8
COC(=O)[C@H]1[C@H]2C[C@@H]3c4[nH]c5cc(OC)ccc5c4CCN3C[C@H]2C[C@@H](OC(=O)/C=C/c2cc(OC)c(OC)c(OC)c2)[C@@H]1OC | 66.2% | 90.4 | 63.3 | 69.2 | 46.4 | 68.5 | 30.9% | 81.7% | 5.36% (active) | 8.49% (active) | -7.74% (active) | 50.6 | 113 | 13.6 | 98.6 | 38.4 | -42.8% (active) | 69.3 | 49.1 | –
O=C(CSc1ncc(-c2ccccc2)n1-c1ccccc1)Nc1ccc(-c2nc3ccccc3s2)cc1 | 80.6% | 103 | 71.2 | 98.4 | 44.2 | 102 | 87.4% | 107% | 83.8% | 66.6% | 73% | – | 82.5 | 52.5 | 116 | 73.4 | 95.4% | 91.9 | 61.2 | 65.5
